According to ChEMBL document CHEMBL4513140, “CO-ADD screening of Lancaster University (UK) compounds” (2021):
Results with a measured potency or affinity are listed apart.

Test system: Staphylococcus aureus
Details: Concentration 32 ug.mL-1; ASSAY_TEST Inhibition of Bacterial Growth; detection method Absorption (OD600); MEDIA CAMHB; plate type 384well; NBS; CORNING #3640; time 18 hr

| SMILES | Inhibition [%] |
| --- | --- |
| CC(=NN)c1cc(/C(C)=N/N)cc(/C(C)=N/N)c1 | 18.93 |
| CC(=O)c1cc(C(C)=O)cc(C(C)=O)c1 | 25.72 |
| c1ccc2nc3c4cccnc4c4ncccc4c3nc2c1 | 8.68 |
| COC(=O)c1ccc(S)cc1 | 8.34 |

Test system: Escherichia coli
Details: Concentration 32 ug.mL-1; ASSAY_TEST Inhibition of Bacterial Growth; detection method Absorption (OD600); MEDIA CAMHB; plate type 384well; NBS; CORNING #3640; time 18 hr

| SMILES | Inhibition [%] |
| --- | --- |
| CC(=NN)c1cc(/C(C)=N/N)cc(/C(C)=N/N)c1 | 9.06 |
| CC(=O)c1cc(C(C)=O)cc(C(C)=O)c1 | -14.66 |
| c1ccc2nc3c4cccnc4c4ncccc4c3nc2c1 | -14.57 |
| COC(=O)c1ccc(S)cc1 | -21.23 |
